# Measurements reported in PubChem BioAssay (NCI).
# Compounds without any hit were thinned out: in the full panel of roughly 79,000, 15% have a hit. Unmarked numbers belong to inactive results. Activity calls are given as the source filed them. Rule as the data show it: active = growth inhibition above about 70%; inactive = the rest.
# Key:
# [1] = NCI Yeast Anticancer Drug Screen. Data for the rad50 strain (AID 155);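 also: 0% = growth of vehicle-only cultures of the same strain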; conditions: S. cerevisiae rad50 strain growth inhibition, active compounds read high
# In short: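 Cells are treated with compound, grown, and their growth is then scored against vehicle-only cultures of the same repair-deficient yeast strain.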
# [2] = NCI Yeast Anticancer Drug Screen. Data for the mec2-1 strain (AID 157); conditions: S. cerevisiae mec2-1 strain, active compounds read high
# In short: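 Using mec2-1 yeast: add compound, measure growth, express inhibition versus vehicle-treated cultures.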
# [3] = NCI Yeast Anticancer Drug Screen. Data for the sgs1 mgt1 strain (AID 161);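 also: 0% = growth of cultures given vehicle only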; conditions: S. cerevisiae sgs1 mgt1 strain, active compounds read high
# In short: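 Compounds are added to genetically altered yeast, and growth is compared with cultures given vehicle alone to give percent inhibition.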
# [4] = NCI Yeast Anticancer Drug Screen. Data for the cln2 rad14 strain (AID 165);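 also: 0% = growth equal to vehicle treated cultures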; conditions: S. cerevisiae cln2 rad14 strain, active compounds read high
# In short: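 Yeast strain cln2 rad14, bearing defects in cell cycle control and DNA repair, serves as the test system; values reflect growth inhibition compared with vehicle.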
# [5] = NCI Yeast Anticancer Drug Screen. Data for the bub3 strain (AID 167); conditions: S. cerevisiae bub3 mutant strain, active compounds read high
# In short: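 Part of a panel of yeast mutants defective in DNA damage repair or cell cycle regulation. Each strain is grown with compound, and inhibition is calculated relative to solvent-treated cultures.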
# [6] = NCI Yeast Anticancer Drug Screen. Data for the mlh1 rad18 strain (AID 175); conditions: S. cerevisiae mlh1 rad18 strain growth inhibition, active compounds read high
# In short: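 Steps: expose repair-defective yeast to compound; measure growth; express inhibition against vehicle-treated controls.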
# [7] = at 5.0 µM (retest, dose inferred, filed as 0.5)
# [8] = at 50.0 µM (retest, dose inferred, filed as 5.0)
Structure (SMILES),"growth inhibition [1, 7]","growth inhibition [1, 8]",growth inhibition ([1]; at 50.0 µM),"growth inhibition [2, 7]","growth inhibition [2, 8]",growth inhibition ([2]; at 50.0 µM),"growth inhibition [3, 7] [%]","growth inhibition [3, 8]",growth inhibition ([3]; at 50.0 µM),"growth inhibition [4, 7]","growth inhibition [4, 8]",growth inhibition ([4]; at 50.0 µM),"growth inhibition [5, 7]","growth inhibition [5, 8]",growth inhibition ([5]; at 50.0 µM),"growth inhibition [6, 7] [%]","growth inhibition [6, 8]",growth inhibition ([6]; at 50.0 µM)
CC12CCC(=O)C=C1CCC1C2CCC2(C)C(C(=O)Cn3cnc4c(=S)nc[nH]c43)CCC12 (stereo not given),11%,25%,32.2%,5%,-6%,24.6%,-2,23%,37.5%,-26%,19%,14.8%,0%,16%,-4.65%,-2,22%,-4.7%
O=C(Nn1c(-c2ccccc2)nc2ccccc2c1=O)c1ccccc1O,-4%,49%,73.4% (active),-14%,51%,64.2%,3,59%,79.5% (active),9%,59%,77.8% (active),-11%,80% (active),78.2% (active),-1,79% (active),69.8%
OCC1(O)OCC(O)C(O)C1O (stereo not given),-3%,72% (active),74.7% (active),-2%,68%,80% (active),0,60%,72.7% (active),7%,29%,58.8%,1%,69%,72.1% (active),-1,81% (active),79.5% (active)
OC1(c2ccc(Br)cc2)C2CCCCC2C2CCCCC21 (stereo not given),36%,92% (active),98% (active),7%,95% (active),98.5% (active),18,95% (active),98.3% (active),-4%,92% (active),97.7% (active),7%,93% (active),98.4% (active),10,95% (active),98.2% (active)
O=C(O)c1ccc(OCc2ccccc2)c(Cl)c1,16%,36%,52.8%,22%,44%,25.5%,11,38%,30.9%,-8%,39%,54.2%,3%,17%,38.2%,12,47%,59.1%
NNc1cc(Cl)ccc1Cl,73% (active),93% (active),90.7% (active),91% (active),99% (active),91.8% (active),57,98% (active),94% (active),80% (active),98% (active),91.8% (active),89% (active),99% (active),91.5% (active),55,100% (active),90.7% (active)
COc1ccc2c(c1)CC[C@@H]1C2CC[C@]2(C)OC(=O)CCC12 (stereo not given in full),-23%,98% (active),73.1% (active),-5%,89% (active),66.8%,-15,93% (active),77.1% (active),-4%,92% (active),67.3%,-31%,97% (active),72.7% (active),12,97% (active),71.7% (active)
CCCCNCCC(SSSC(CCNCCCC)c1ccc(Cl)cc1)c1ccc(Cl)cc1 (stereo not given),26%,97% (active),95.2% (active),-74%,98% (active),52.5%,20,99% (active),98.4% (active),17%,97% (active),20.1%,25%,98% (active),52.2%,26,98% (active),97.7% (active)
CC(=O)C1CCC2C1(C)CC1OC13C21C=CC2(CC(O)CCC23C)C2C(=O)OC(=O)C21 (stereo not given),-1%,98% (active),99.4% (active),4%,97% (active),91.5% (active),2,99% (active),99.3% (active),3%,98% (active),99.6% (active),2%,98% (active),95.7% (active),23,99% (active),99.2% (active)
CNC(=S)N(C)C(=S)Nn1c(=O)c(C)nn(C)c1=S,-24%,59%,70.8% (active),-23%,96% (active),79.7% (active),-19,50%,87% (active),-3%,66%,57.9%,-18%,77% (active),78.4% (active),-27,97% (active),72.5% (active)
